High-throughput results (PubChem BioAssay)
This is a sample that favours compounds with a hit; in the whole collection about 10% have one here.
Sfp PPTase inh – blocks B. subtilis Sfp PPTase activity; AID 1490; Biochemical Sfp PPTase activity, qHTS; Potency, µM, for the others: largest response in the series, negative = inhibition, hits mostly inhibitors; 310,000 compounds, 3.5% hits;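 note: the enzyme is Sfp with the accession as filed and its product quenches rhodamine fluorescence; potency is the fitted concentration of half-maximal effect; 0% = enzyme reaction without inhibitor and -100% = no enzyme wells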
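After 15 min at room temperature with compound, 15 nM Sfp received 5 uM rhodamine-CoA plus 12.5 uM BHQ-2-ybbR (50 mM Hepes pH 7.6, 10 mM MgCl2). Rate came from the fluorescence difference over 30 min, ex 525/em 598 nm.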
G9a block – blocks human histone lysine methyltransferase G9a. AID 504332. G9a H3K9 monomethylation, AlphaScreen, 2 h. Q96KQ7. 350,000 compounds, 8.8% hits. Potency, µM (top dose mostly 102 µM), for inactives: top-dose activity, negative = inhibition, most hits filed as inhibitors; note: potency is the fitted concentration of half-maximal effect; nearly all actives have a fitted effect of over 75% in size
Target sequence (Q96KQ7 913-1193 limits assumed): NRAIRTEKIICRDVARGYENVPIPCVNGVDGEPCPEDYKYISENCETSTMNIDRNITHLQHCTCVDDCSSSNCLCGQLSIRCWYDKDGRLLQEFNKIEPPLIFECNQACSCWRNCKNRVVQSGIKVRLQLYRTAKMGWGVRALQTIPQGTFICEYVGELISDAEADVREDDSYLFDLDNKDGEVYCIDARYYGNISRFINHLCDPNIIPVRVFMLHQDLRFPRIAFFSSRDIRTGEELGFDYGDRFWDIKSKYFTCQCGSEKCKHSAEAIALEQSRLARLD
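Enzyme 20 nM + cpd, 15 min RT; add b-H3K9 pep 500 nM / SAM 20 uM; 2 h RT; anti-H3K9me1 Ab 0.5 ug/mL + SA donor / anti-rabbit acceptor beads 20 ug/mL each, 10 min; AlphaScreen read.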
VDR inh – vitamin D3 receptor (human) inhibition; Potency, µM, for inactives: max response, negative = inhibition, usual class: inhibitors; 400,000 compounds, 0.93% hits; P11473; VDR-SRC2-3 peptide fluorescence polarization, 2 h; note: potency is the fitted concentration of half-maximal effect
Target sequence (P11473 whole entry, looked up): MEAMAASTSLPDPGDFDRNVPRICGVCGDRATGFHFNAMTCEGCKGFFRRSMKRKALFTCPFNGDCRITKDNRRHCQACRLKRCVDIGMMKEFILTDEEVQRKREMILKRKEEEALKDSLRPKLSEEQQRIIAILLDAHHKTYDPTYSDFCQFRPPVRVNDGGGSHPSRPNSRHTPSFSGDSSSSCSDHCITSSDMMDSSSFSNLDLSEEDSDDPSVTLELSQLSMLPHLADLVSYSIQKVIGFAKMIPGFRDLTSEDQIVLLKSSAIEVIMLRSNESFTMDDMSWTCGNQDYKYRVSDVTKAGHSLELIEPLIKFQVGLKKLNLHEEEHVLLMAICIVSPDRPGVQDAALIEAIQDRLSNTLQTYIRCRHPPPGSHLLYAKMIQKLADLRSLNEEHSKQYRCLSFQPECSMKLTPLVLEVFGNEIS
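Fluorescence polarization assay measuring small-molecule disruption of VDR binding to the coregulator peptide SRC2-3. Compounds were pin-transferred (23 nl) into the reagent mix and incubated 2 h at room temperature before reading.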
Mm-Cpn inhibitor – inhibitors of Methanococcus maripaludis chaperonin TRiC (MmCpn) | purified Mm-Cpn ATPase, ADP Transcreener TR-FRET | Potency, µM (titrated, usually from 76.9 µM), for inactives: top-dose activity, negative = inhibition, most hits filed as inhibitors | 330,000 compounds, 0.031% hits; note: potency is the fitted concentration of half-maximal effect; nearly all actives have a fitted effect of over 80% in size
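Purified archaeal chaperonin (25 nM final) was preincubated with compound for 10 min at 37°C, then ATP (10 uM final) was added for 30 min at 37°C in Tris pH 7.4/KCl/MgCl2/DTT buffer. ADP was quantified by HTRF Transcreener TR-FRET.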
PLK1 PBD block – PLK1 (human) polo-box domain binding inhibition | Plk1 PBD binding of FITC phosphopeptide, fluorescence polarization | P53350 | Potency, µM, for inactives: max response, negative = inhibition, usual class: inhibitors | 360,000 compounds, 2.8% hits | AID 720504; note: potency is the fitted concentration of half-maximal effect; series mostly up to about 57 µM; nearly all actives have a fitted effect of over 65% in size
CCT chaperon mod – cytosolic chaperonin activity modulation; purified chaperonin ATPase assay, HTRF ADP detection, 30 min; activity change, % (concentration not given with the values), hits read low; 360,000 compounds, 0.3% hits; AID 651819; in the data active = activity change below about -30%
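TRiC at 40 or 20 nM final (batch-dependent) in 30 mM Tris pH 7.4, 100 mM KCl, 5 mM MgCl2, 1 mM DTT, with compound at single 76 uM and 10 uM ATP, 30 min at 37 deg C. ADP detected by HTRF Transcreener, 665/615 ratio.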
An asterisk follows results filed as active; ? = inconclusive; · = no result given; [ ] = another dose, or the depositor's remark. Unless noted, calls come from the whole dose curve; as a rule, active = well fitted curve in the direction sought with a large enough effect; inconclusive = small, poorly fitted or top-dose-only effect, or another doubt; inactive = no such curve, though single readings can be large; an effect the other way counts as inactive or inconclusive. Unless noted, % is set by controls: 0 for no effect and ±100 for the full control effect.

SMILES	Sfp PPTase inh	G9a block	VDR inh	Mm-Cpn inhibitor	PLK1 PBD block	CCT chaperon mod
CCCCn1c(SCC(=O)c2ccc(OC)c(OC)c2)nc2cc(S(N)(=O)=O)ccc21	-19.8%	50.1µM*	-5.9%	-0.9%	-4.9%	-3.4
Cc1csc2nc(COC(=O)c3cccc(NC(=O)c4cccc(Cl)c4)c3)cc(=O)n12	·	10.9%[59 µM]	-0.1%	·	·	·
S=c1[nH]nc(-c2cccnc2)n1-c1ccc2c(c1)OCCO2	?	31.6µM*	-5.7%	-1.5%	-9.6%	-3.6
COc1cccc([C@@H]2Oc3ccc(Br)cc3C[C@H]2OC(=O)Nc2cc(OC)c(OC)c(OC)c2)c1	3.3%	·	-0.5%	·	·	·
CC(/C=C/c1ccco1)=N\NC(=O)c1cc(Cl)ccc1O	0.6%	39.8µM*	-20.1%	0.7%	?	0.1
CCOC(=O)N1CCN(C(=O)/C=C/c2cccc([N+](=O)[O-])c2)CC1	20.1%	3.5%	-0.3%	-1.8%	29.9µM*	-1.3
Cc1nn(C)c(C)c1S(=O)(=O)N1CCCC(C(=O)NC2CCCCCC2)C1 (configuration not stated)	16.3%	10.8%	?	1.8%	26.7µM*	-2.2
Clc1ccccc1-c1csc(Nc2cccnc2)n1	31.6µM*	·	4.2%	-2.4%	-19.2%	-2.6
CC(C)c1ccc(NC(=O)C2CCC(CNS(=O)(=O)c3ccc4c(c3)CCCC(=O)N4)CC2)cc1 (configuration not stated)	·	4.5%[59 µM]	4.3%	·	·	·
O=C(COC(=O)c1ccc(Cl)cc1O)NC(=O)C1CCCCC1	21.0%	50.1µM*	-2.9%	-1.4%	-1.4%	-1.9
O=C1/C(=C/c2ccncc2)SC(=S)N1N1CCOCC1	56.2µM*	-124.0%[59 µM]	-20.6%	-0.4%	?	1.0
c1cncc(Nc2nc(-c3cccnc3)cs2)c1	-6.5%	?	24.6%	-1.0%	-4.3%	1.3
Cc1ccc(Cl)cc1N1CCN(C(=O)Cn2nc(C)n3c(cc4sccc43)c2=O)CC1	·	-23.6%[59 µM]	-16.4%	·	·	·
CC1S/C(=N/N=C/c2cccs2)NC1=O (configuration not stated)	13.3%	19.8%	-5.0%	-0.8%	-0.7%	-0.6
CCCCSc1nnc2c(n1)OC(C(=O)c1ccccc1)Nc1ccccc1-2 (configuration not stated)	-6.0%	7.08µM*	·	0.0%	·	·
O=C(NCCc1c[nH]c2ccccc12)c1cc2sccc2n1Cc1ccccc1	9.0%	-20.1%	13.7%	-6.1%	-6.1%	1.6
CCOc1ccc(OCC(=O)Nc2ccc(S(=O)(=O)Nc3cc(C)nc(C)n3)cc2)cc1	9.1%	14.1µM*	-1.9%	-1.8%	-17.8%	-6.7
O=C(Nc1nnc(-c2ccccc2F)s1)C1CCCO1 (configuration not stated)	-20.0%	?	-6.3%	-2.5%	0.0%	-0.5
CSc1ccc(CCNC(=O)c2ccc(-n3c(C)cc4c3CCC(C)C4)cc2)cc1 (configuration not stated)	·	-27.0%[59 µM]	3.8%	·	·	·
C(/C=C/c1ccccc1)=N/N1CCN(c2ccccc2)CC1	4.3%	?	-5.7%	2.9%	0.0%	-1.7
COc1cc(CNCc2ccccn2)ccc1OCc1cccc(Cl)c1	79.4µM*	18.5%[0.0925 µM]	1.5%	0.2%	2.7%	-2.3
Cc1cc2oc(=O)cc(Cn3ncc(Cl)c(Cl)c3=O)c2cc1Cl	-7.3%	·	?	-1.8%	-26.6%	-48.5*
O=C(c1ccco1)N1CCN(Cc2nnc(-c3ccccc3F)o2)CC1	4.3%	70.8µM*	-23.6%	2.5%	-11.0%	-0.7
CCOC(=O)OCC1OC(c2cc(C)cc(C)c2)C=CC1OC(=O)OCC (configuration not stated)	10.4%	·	·	·	·	·
CCOc1ccc(C(=O)c2cnc3ccccc3c2N2CCN(CC)CC2)cc1	15.5%	?	0.8%	-9.3%	-4.6%	0.6
SMILES	Sfp PPTase inh	G9a block	VDR inh	Mm-Cpn inhibitor	PLK1 PBD block	CCT chaperon mod
CCc1ccc(S(=O)(=O)Nc2cc3c(cc2N2CCOCC2)n(C)c(=O)c(=O)n3C)cc1	15.4%	-33.0%[59 µM]	-8.0%	-2.7%	-14.5%	-0.7
CCC1CCc2[nH]nc(C(=O)O)c2C1 (configuration not stated)	-14.5%	25.1µM*	2.9%	0.9%	-3.8%	-16.8
CCc1nc(Nc2ccc(F)c(Cl)c2)c2c3c(sc2n1)CCCC3	·	-3.1%[59 µM]	-16.6%	·	·	·
COc1ccc(-c2nc3cnc(OC)nc3n(Cc3cccs3)c2=O)cc1	-11.4%	11.3%[12.7 µM]	0.5%	·	·	·
N#Cc1ccccc1OCCOCCNC1CCCC1	6.3%	10µM*	-12.0%	0.9%	-15.6%	-2.1
CCCc1cc(=O)oc2cc(OC(C)C(=O)NC3CC(C)(C)NC(C)(C)C3)ccc12 (configuration not stated)	8.2%	7.08µM*	-20.1%	1.8%	7.2%	0.9
Cc1ccc2cc3c(N)c(C(=O)N4CCOCC4)sc3nc2c1	-4.4%	28.2µM*	3.4%	-13.9%	-5.7%	-1.0
COc1ccc(N2C(=O)CC(Sc3n[nH]c(-c4ccccc4)n3)C2=O)cc1 (configuration not stated)	35.5µM*	·	-20.7%	-2.3%	26.7µM*	-1.2
Cn1c(=O)c(Nc2ccc(Cl)cc2)c2c3c(cccc31)C(=O)c1ccccc1-2	-14.5%	22.4µM*	5.3%	1.3%	13.4µM*	-1.0
CCOC(=O)c1c(NC(=O)C2CCCO2)sc(C(=O)OC(C)(C)C)c1C (configuration not stated)	44.7µM*	3.55µM*	?	-0.7%	5.97µM*	-2.3
O=C(N/N=C/c1ccc([N+](=O)[O-])o1)c1cn(-c2ccccc2)nc1-c1ccc(Cl)cc1	0.0%	4.8%	-3.2%	3.3%	-16.5%	-6.3
CC(=O)Nc1ccc(NC(=O)C(C)Sc2n[nH]c(-c3ccc(C)cc3)n2)cc1 (configuration not stated)	·	39.8µM*	5.0%	-2.9%	-18.3%	0.0
O=C(NCC(c1ccc2c(c1)OCO2)N1CCN(c2ccccc2F)CC1)c1ccccc1F (configuration not stated)	·	-31.8%[59 µM]	6.5%	·	·	·
CCC(C(=O)Nc1ccccc1)n1nc(-c2cc(C)ccc2C)ccc1=O (configuration not stated)	·	-3.7%[59 µM]	-3.3%	·	·	·
COc1ccc2[nH]c(C(=O)O)c(NS(=O)(=O)c3ccc(C)cc3C)c2c1	5.3%	39.8µM*	-2.5%	-2.3%	?	0.3
Cc1ccc(Nc2n[nH]c(=S)s2)cc1	·	·	·	·	23.8µM*	-5.1
COc1cc(OC)cc(-c2cc3nc(C)c(CCC(=O)NCc4ccc(Cl)cc4)c(C)n3n2)c1	·	5.0%[59 µM]	-10.5%	·	·	·
C=CC[n+]1ccc(/C=C2\C=Cc3cc(C)ccc3N2CC)c2ccccc21	-18.4%	14.1µM*	-20.8%	-2.4%	-17.6%	-1.8
O=C(c1ccc([N+](=O)[O-])cc1)N1CCSC1c1ccccc1 (configuration not stated)	-11.7%	-2.1%[59 µM]	0.6%	-0.4%	-10.7%	0.4
CS(=O)(=O)N1N=C(c2ccc3nccnc3c2)CC1c1ccccc1 (configuration not stated)	12.2%	?	6.3%	?	-7.6%	-88.4*
Cc1ccccc1Nc1c(-c2cccc(N(C)C)c2)nc2ccc(Br)cn12	·	-11.6%[59 µM]	-2.8%	·	·	·
